# Screens (PubChem)
# Shown are actives, neighbours in structure and some others; about 6.8% of the full set was active somewhere.
# NADH coupling = inhibitors of enzymes used to reach an NAD/NADH endpoint; coupled PK/LDH NADH assays, four targets; IC50, µM (titrated, usually from 10 µM), inactives show at the highest dose inhibition; hit rate 0.02% among 65,000; AID 774;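 active means single-dose screening hits from any of four coupled enzyme assays that gave an IC50 when retested across doses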;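 further: the DPM-DC format reads NADH fluorescence rather than 340 nm absorbance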
# Autofluor 339 = intrinsic fluorescence of library compounds, ex339/em460 – biochemical, MLSMR library, data from DPM-DC assay, artefact control, profiling panel. compound autofluorescence, ex339/em460 nm, NADH buffer; hits give high values; 1 = no-compound wells, NADH background. fluorescence fold increase at 10 µM. hit rate 5.5% among 65,000;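 active means at 10 µM, mean starting fluorescence two-fold or more over control wells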;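 further: signal is the first read of a kinetic run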
# Spn DPM-DC inh = S. pneumoniae DPM-DC inhibition; calls only at 10 µM; purified DPM-DC, PK/LDH coupled NADH fluorescence; hit rate 0.49% among 65,000;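 active means the 320 compounds with the highest percent inhibition in the single-dose primary screen, excluding strongly autofluorescent ones, cut at about 32% in these data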;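 further: kinetic rate of NADH fluorescence loss reporting ADP formed by the decarboxylase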
# MK inhibit = inhibitors of Streptococcus pneumoniae mevalonate kinase. purified MK, PK/LDH-coupled NADH absorbance 340 nm. hit rate 0.48% among 65,000. inhibition, % at 10 µM. AID 555;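 active means ranked among the strongest by inhibition in the single 10 µM screen, a fixed top-ranked set picked for dose follow-up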
# PMK inhibit = inhibitors of Streptococcus pneumoniae phosphomevalonate kinase; AID 539; purified PMK, PK/LDH-coupled NADH absorbance 340 nm; inhibition, % at 10 µM; hit rate 0.49% among 65,000;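 active means top-ranked compounds by inhibition in the single 10 µM screen, taking a fixed number of the strongest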;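 further: 0% = full reaction with DMSO carrier and 100% = background rate without enzyme reaction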
# Abs 340nm = absorbance at 340 nm; 65,000 tested, under 10 active; AID 708; fold change at 10 µM; compound absorbance at 340 nm, fold over control;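 active means at 10 µM dose, initial 340 nm absorbance at least 2 fold that of control wells; inactive means change under 2 fold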;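 further: initial absorbance extrapolated from kinetic A340 decline of NADH oxidation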
# Active calls of the source: *; i = inactive; x = no result shown; + = active, no number.
SMILES,NADH coupling,Autofluor 339,Spn DPM-DC inh,MK inhibit,PMK inhibit,Abs 340nm
c1ccc2c(c1)ncn2CCC1CCCCC1,7%,1.1,i,9,5,1
COC(=O)C1=CNC=C(C(=O)OC)C1c1ccc(C(=O)OC)cc1,9%,2.1*,x,4,14,1.1
OCCN(Cc1ccccc1)Cc1cccc(F)c1,15%,1.2,i,45*,0,1.1
c1ccc(N2CCN(c3nc4ccccc4n4nnnc34)CC2)cc1,5%,1.8,i,0,15,1.1
N#Cc1nc(-c2cccc3ccccc23)oc1N1CCCCC1,10%,3.7*,x,6,13,1
COCCn1c(N)c(C(=O)Nc2sc3c(c2C(=O)OC)CCCC3)c2nc3ccccc3nc21,2%,1.1,i,0,10,1.1
COc1ccc(-c2nnc3sc(-c4c(OC)cccc4OC)nn23)cc1,3%,1,i,2,12,0.99
Nc1nnc(-c2ccncc2)s1,11%,3.9*,x,4,17,1
CC(C)C1N=C2c3ccccc3N=C(SCC#N)N2C1=O (stereo not given),8%,2.6*,i,7,8,1.1
CCn1c2ccccc2c2nnc(SCC(=O)NC(C(=O)OC)C(C)C)nc21 (stereo not given),7%,1.1,i,9,13,1
CCCCCCn1cnc2c(c1=O)c1nc3ccccc3nc1n2Cc1cccs1,6%,2.3*,i,3,5,1.1
CCOC(=O)C1CCN(C(=O)Nc2ccc3nc(-c4ccco4)c(-c4ccco4)nc3c2)CC1,15%,1.7,i,20,0,1.1
CCOc1ccc(N(CC(=O)NC(C)CC)S(=O)(=O)c2c(C)noc2C)cc1 (stereo not given),4%,1.1,i,3,9,1.1
COc1cccc(C(=O)Cn2c(=O)n(CC3CCCO3)c(=O)c3ccccc32)c1 (stereo not given),0%,1.1,i,0,1,1
CCOC(=O)N1CCC(NC(=O)Cn2c3c(c(-c4ccccc4Cl)cc2=O)CCC3)CC1,4%,2.2*,x,9,11,1
O=C(NCc1cccnc1)C1CCCN(S(=O)(=O)c2ccccc2)C1 (stereo not given),1%,1.1,i,3,0,1
CC1(C)CC(NC(=O)C23CCC(C)(/C(=N/O)C2)C3(C)C)CC(C)(C)N1 (stereo not given),4%,1,i,2,6,0.99
COCCN1C=C(C(=O)OC)C(c2ccc(OC)c(OC)c2)C(C(=O)OC)=C1,11%,2.2*,x,8,14,1.1
CC(=O)c1ccc(-c2nc3c4ccccc4ccn3c2C(C)=O)o1,3%,2.2*,x,3,3,1.2
CCOc1ccc(-c2nc(C#N)c(N3CCOCC3)o2)cc1,7%,2.2*,x,12,2,1.1
Cc1occc1-c1nnc2sc(-c3ccc(-c4ccc(Cl)cc4)o3)nn12,7%,2.1*,x,3,10,1
O=[n+]1cc(-c2ccc(F)cc2)n([O-])c2c1CCC2,4%,1,i,0,18,1
CN1CCN(CCCNC(=O)C2CCN(c3nnc(-n4cccc4)s3)CC2)CC1,6%,0.99,i,10,9,0.98
Cn1cc(-c2nc3ccccc3[nH]2)c2ccccc21,1%,2.1*,x,3,0,1
CCC(=O)Nc1ccc(NC(=O)c2ccccn2)cn1,4%,1.1,i,+,0,1
SMILES,NADH coupling,Autofluor 339,Spn DPM-DC inh,MK inhibit,PMK inhibit,Abs 340nm
N#CCCn1c(Cl)nc2ccccc21,5%,1.1,i,9,5,1
CC(CC(=O)O)NCC1COc2ccccc2O1 (stereo not given),11%,1.1,i,6,26*,1
CC1C2CC(CC1(C)C)N(C(=O)Nc1ccc3nccnc3c1)C2 (stereo not given),2%,2.2*,x,3,0,1.1
NC(=O)c1nsc(C(=O)N(CC(=O)NCc2ccc3c(c2)OCO3)C2CCCCC2)c1N,6%,2.9*,i,6,7,1.1
CCOc1cc(S(=O)(=O)N(CC)CC)ccc1Br,10%,1.1,i,15,9,1
Cn1c2ccc(F)cc2c2ncn(CCN3CCOCC3)c(=O)c21,6%,1.7,i,9,12,1
CCOC(=O)N1CCN(C(=O)CN(c2ccc(Cl)c(C(F)(F)F)c2)S(C)(=O)=O)CC1,3%,1.1,i,9,1,1
CC1(C)CC(=O)C2=C(C1)N(CCN1CCOCC1)C1=C(C(=O)CC(C)(C)C1)C2c1ccc(Cl)cc1,2%,5*,x,2,2,0.99
N#Cc1c(N)n(CCNC(=O)c2cccs2)c2nc3ccccc3nc12,4%,3*,x,10,7,0.99
CCOC(=O)c1c(NC(=O)COC)sc2c1CCCC2,3%,1.2,i,9,0,1.1
Cc1nc2ccccc2n2c(O)c(CC(=O)O)cc12,15%,1.2,i,2,42*,1
CC(=O)c1cc2c(cc1NC(=O)CCc1ccccc1)OCO2,13%,2.3*,i,19,9,1
CCOC(=O)c1[nH]c(=O)[nH]c1COC(=O)c1cc2ccccc2o1,5%,1.2,i,0,5,1
CC(=O)Nc1c(O)n(C)c2ccccc12,8%,0.99,i,11,+,0.98
Cc1ccc(-c2nnc(-c3ccc(NC(=O)c4ccco4)cc3)o2)cc1,13%,3*,i,0,11,1.1
COc1ccc(S(=O)(=O)N(CC(=O)N2CCCC2)Cc2ccccc2)cc1,0%,1.1,i,0,0,1.1
O=C1CCCc2c1[nH]c1ccc(CN3CCCCC3)cc21,3%,2.1*,x,6,0,1.1
CCOC(=O)c1snc(C(=O)NC2CCCCC2)c1N,3%,2*,i,8,0,1
O=C(c1cccn2c(=O)c3ccccc3nc12)N1CCN(Cc2ccc3c(c2)OCO3)CC1,2%,5*,x,1,3,1.1
O=C(Nn1cnnc1)c1ccc(F)c(S(=O)(=O)N2CCCCC2)c1,7%,1.1,i,10,12,0.99
COC(=O)c1cnn2c(C(F)(F)F)cc(-c3ccc(F)cc3)nc12,12%,3.3*,x,14,9,1.1
Cc1ccc(C(=O)NCCN(C)C)c(C)c1,2%,1.1,i,5,0,1
COc1cccc2c(=O)c3c(cnn3C)n(C)c12,1%,2.5*,x,0,0,1
CCOC(=O)CSc1n[nH]c(-c2cccnc2)n1,9%,1,i,0,25*,1
CCCCc1ccc(NC(=O)COCC)cc1,1%,1,i,6,0,0.99
